Sampled rows, rich in hits. Any-hit rate of the full collection: about 5.7%.
KB-V1 cytotox: qHTS assay for MDR1-selective chemotherapeutics: Primary screen using the drug-selected MDR subline cells KB-V1; KB-V1 MDR cells viability, CellTiter-Glo, 72 h; 400,000 compounds, 3.4% hits; Potency, µM (series often up to 46.1 µM), actives largely listed as cytotoxic; AID 1347076, 2019; also: nearly all actives have a fitted effect of over 60% in size
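KB-V1 cells (P-gp-expressing MDR subline of KB-3-1) in phenol-red-free DMEM with 10% FBS were exposed to library compounds over a concentration series for 72 h at 37 degrees C. Viability read by CellTiter-Glo luminescence; concentration-effect curves fitted after normalization.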
KB-3-1 cytotox: qHTS assay for MDR1-selective chemotherapeutics: Primary screen using the parental adenocarcinoma cell KB-3-1. KB-3-1 viability, CellTiter-Glo ATP luminescence, 72 h. Potency, µM (doses to about 46.1 µM), most hits filed as cytotoxic. 400,000 compounds, 1.4% hits. AID 1347075, 2019; also: nearly all actives have a fitted effect of over 60% in size
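Luminescent ATP read-out (CellTiter-Glo) measures survival of drug-naive KB-3-1 cells after 72 h compound exposure at 37 °C. Titration series was screened from lowest to highest concentration, with DMSO vehicle plates as background controls.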
HT1080-NT tox: qHTS for induction of synthetic lethality in tumor cells producing 2HG: qHTS for the HT-1080-NT fibrosarcoma cell line; Potency, µM (doses to about 46.1 µM), for inactives: at the highest dose activity, negative = less viability, actives largely listed as cytotoxic; HT-1080-NT fibrosarcoma viability, CellTiter-Glo ATP luminescence, 48 h; 360,000 compounds, 1.6% hits; AID 686970, 2013;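 also: NT is the 2HG producing partner of a matched IDH1 knockdown line; 0% = DMSO-treated cells and -100% = media-only wells without cells; nearly all actives have a fitted effect of over 55% in size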
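Viability of the 2HG-overproducing fibrosarcoma line after 48 hours of compound exposure at 37 degrees C was determined by luminescence with CellTiter-Glo, and concentration-effect curves were then fitted and categorized.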
HT1080 IDH1KD tx: qHTS for induction of synthetic lethality in tumor cells producing 2HG: qHTS for the HT-1080-IDH1KD cell line; HT-1080 IDH1 knockdown viability, ATP luminescence, 48 h; Potency, µM (doses to about 46.1 µM), for inactives: at the top dose activity, negative = toxicity, hits mostly cytotoxic; 360,000 compounds, 2% hits;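 also: 0% = DMSO wells and -100% = cell-free medium wells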
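After a 2 h attachment period, IDH1KD HT-1080 cells took pin-transferred compound for 48 h at 37 °C; ATP-based luminescence after 10 min room-temperature reagent incubation reported viability.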
Active calls of the source: *; i = inactive; u = inconclusive; x = no result shown; ! = not confirmed by another sample; [ ] = remark or other dose. Calls follow the shape of the dose curve; as a rule, active = well fitted curve in the direction sought with a large enough effect; inconclusive = small, poorly fitted or top-dose-only effect, or another doubt; inactive = no such curve, though single readings can be large; an effect the other way counts as inactive or inconclusive. Unless noted, % is scaled to controls: 0 for no effect and ±100 for the full control effect; potency is read from the fitted curve at half-maximal effect.

SMILES | KB-V1 cytotox | KB-3-1 cytotox | HT1080-NT tox | HT1080 IDH1KD tx
CCCC(=O)Nc1c2c(nc3ccccc13)N(c1ccccc1)CC2 | i | i | u | 26µM*
CCCN(CCC)C1=CC(=[N+]2CCCC2)CC(C)(C)C1 | i | 2.6µM* | 2.1µM* | 2.3µM*
CC(=O)c1cccc(NC(=O)[C@H](Cc2ccccc2)N2Cc3ccccc3C2=O)c1 | i | i | x | x
O=C(CSc1nc(=O)n(Cc2ccncc2)c2c1CCC2)Nc1cccc(F)c1 | i | i | x | x
Cc1nc2ncccn2c1-c1csc(Nc2ccc(S(N)(=O)=O)cc2)n1 | i | i | 5% | 10%
CN(CC1CCCO1)S(=O)(=O)c1ccc(C(=O)Nc2nc(-c3ccccn3)cs2)cc1 (stereo unspecified) | i | 4.1µM* | u | u
CC1CCN(C(=O)CSc2nc3ccccc3c(=O)n2Cc2ccc3c(c2)OCO3)CC1 | 4.6µM* | u | u | -26%
CCOc1ncccc1C(=O)NCc1ccc(C)cc1 | 18µM* | i | 1% | 6%
CN(C)Cc1csc(NC(=O)Nc2ccccc2Oc2ccccc2)n1 | u | u | 16µM* | u
O=C(Cn1c(SCCOc2ccccc2)nc2ccccc21)N1CCOCC1 | i | i | x | x
Cc1ccc(S(=O)(=O)N2CCCOC2CNC(=O)C(=O)NCc2cccs2)cc1 (stereo unspecified) | 9.2µM* | i | -3% | 0%
Cc1ccc(-n2c3c(cc(C(=O)Nc4ccccc4C(N)=O)c2=O)C(=O)CC(C)(C)C3)cc1 | u | i | x | x
Cn1c(NN)nc2sc3c(c2c1=O)CC(C)(C)OC3 | i | i | u | 13µM*
Cc1cccc(Cn2nnc3c(=O)[nH]c(C4CCN(C(=O)c5ccc(F)cc5)CC4)nc32)c1 | i | i | x | x
O=[N+]([O-])c1ccc2ncnc(N3CCN(Cc4ccc5c(c4)OCO5)CC3)c2c1 | u | i | -17% | -15%
Cc1ccc(/C=C/c2ccc(N(C)C)cc2)[n+](C)c1 | i | 2.1µM* | -30% | u
O=C(Cn1cnc2c(cnn2-c2ccc(F)cc2)c1=O)NCc1ccco1 | 8.2µM* | 9.2µM* | u | 18µM*
O=C1C=CC2(O[C@H](c3ccccc3)[C@@H](c3ccccc3)O2)[C@H](Sc2ccccc2O)C1 | u | 3.3µM* | 4.6µM* | 3.3µM*
COCCOC(=O)C1=C(C)NC(C)=C(C(=O)OCCOC)C1/C=C/c1ccccc1OC | i | i | -8% | -24%
CCSc1ccccc1C(=O)Nc1cccc(OC)c1 | 18µM* | i | 25% | 10%
O=C(c1cc([N+](=O)[O-])ccc1N1CCOCC1)N1CCCCC1 | i | u | 11% | 10%
O=C(CN1CCN(c2ccccc2Cl)CC1)NC1CCCc2ccccc21 (stereo unspecified) | 9.2µM* | u | 0% | 0%
Cc1cc(NC(=O)CSc2nc(C(C)C)nc3ccccc23)no1 | u | u | u | 16µM*
CCC(C)NC(=O)c1sc2nc(C)c(C(=O)Nc3ccc(C)cc3C)c(-c3ccc(NC(C)=O)cc3)c2c1N (stereo unspecified) | i | i | x | x
COc1cccc(NC(=O)Cn2c(=O)ccc3cc(S(=O)(=O)N4CCC(C)CC4)ccc32)c1 | u | i | x | x
SMILES | KB-V1 cytotox | KB-3-1 cytotox | HT1080-NT tox | HT1080 IDH1KD tx
O=C(CCC1N=C2c3ccccc3N=C(SCc3ccc(Cl)cc3)N2C1=O)NCc1ccco1 (stereo unspecified) | 6.5µM* | u | -3% | -20%
COc1ccc(NC(=O)/C=C/c2ccc(S(=O)(=O)N3CCOCC3)cc2)cc1 | u | i | 9% | 1%
Cc1ccc(Nc2nc(N)nc(CC#N)n2)cc1 | i | i | 13µM* | 7.1µM*
COc1ccc(OCCN2CCC(C(=O)NC(c3ccc(Cl)cc3)c3cccnc3)CC2)cc1 (stereo unspecified) | i | i | u | 21µM*
CCOc1ccc(/C=C/C2=Cc3c(sc(NC(=O)CSc4n[nH]c(N)n4)c3C#N)C(C)(C)C2)cc1 | u | 16µM* | u | u
CCOC(=O)C1CCN(C(=S)Nc2cccc(C)c2)CC1 | i | i | 7% | 26%
CCc1ccc(C(=O)c2cn(CC(=O)Nc3ccc4c(c3)OCO4)c3cc(OC)c(OC)cc3c2=O)cc1 | i | i | x | x
CS(=O)(=O)c1ccc2nc(NC(=O)c3cccs3)sc2c1 | u | u | u | 23µM*
CCOc1ccc(CCNC(=O)c2cnc3sc(N4CCC(C)CC4)nn3c2=O)cc1 | i | i | x | x
O=C(Nc1ccc(Br)cn1)c1cccc2ccccc12 | 1µM* | i | 2.9µM* | 5.8µM*
C[C@H]1CCCCO[C@H](CN(C)CC2CCCCC2)[C@@H](C)CN([C@@H](C)CO)C(=O)c2cc(NS(=O)(=O)c3ccccc3)ccc2O1 | i | u | u | u
COc1ccc(CN2C(=O)c3ccccc3C2=O)cc1C(=O)Nc1ccccc1N1CCOCC1 | u | i | -9% | -12%
CCCCCCCCN1[C@@H](CC(C)=O)c2cc(C(F)(F)F)ccc2S1(=O)=O | 18µM*! | u | -11% | -3%
N=c1nc(-c2ccccc2)n(-c2ccccc2)s1 | u | i | x | x
CN(C)/C=N/c1nc2c(ncn2C2CC(O)C(CO)O2)c(=O)[nH]1 (stereo unspecified) | i | i | x | x
COc1ccc(/C(O)=C(\C#N)c2nc3ccccc3n2C)cc1OC | 5.8µM* | i | -3% | -27%
CC1CCN(C(=O)COC(=O)c2cccc(S(=O)(=O)N(C)c3ccccc3)c2)CC1 | 21µM* | i | 2% | 2%
Cc1ccc(-n2c(=O)c3c(cnn3C)n(CC(=O)Nc3cc(C)ccc3C)c2=O)cc1 | i | i | x | x
CCn1ncc(C2=NOC(C(=O)NCc3ccccc3)C2)c1C (stereo unspecified) | u | 1.6µM* | 2.8µM* | 1.8µM*
Cc1ccc(C)n1-c1nnc(N2CCCC(C(=O)Nc3ccc(C(C)C)cc3)C2)s1 (stereo unspecified) | i | i | x | x
Cc1cccc(Cl)c1OCCCCn1ccnc1 | 21µM* | i | u | u
O=C(Nc1ncccc1O)c1cccc(S(=O)(=O)N2CCc3ccccc32)c1 | i | i | 1% | -2%
CCCCC(O)(c1ccccc1)C(CN1CCOCC1)c1ccccc1 (stereo unspecified) | i | i | -6% | -7%
CC(=O)N1c2ccc(S(=O)(=O)N3CCC(C(=O)Nc4ccc(C)cn4)CC3)cc2CC1C (stereo unspecified) | i | 16µM* | -5% | -9%
Cc1ccc2[nH]c3c(c2c1)CN(C(=O)CN1CC(C)OC(C)C1)CC3 (stereo unspecified) | i | i | 1% | -2%
CC(C)COc1ccc(C(=O)Nc2sc3c(c2C(=O)O)CC(C)(C)OC3)cc1 | i | 8.2µM* | u | -28%

High-throughput results: PubChem, National Center for Advancing Translational Sciences (NCATS)
